The labels stand for the following.
T1: UNK ZnF1-3 (human, UniProt Q9C0B0 31-174)
T1 sequence: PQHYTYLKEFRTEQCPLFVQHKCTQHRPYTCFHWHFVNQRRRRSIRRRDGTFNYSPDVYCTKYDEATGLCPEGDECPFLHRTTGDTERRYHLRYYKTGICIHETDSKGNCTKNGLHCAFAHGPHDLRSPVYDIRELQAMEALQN

B1: chr5:138654669:138654670:+_ENSG00000015479_ENST00000502499|hu_hu|motif|central (ssRNA)
RNA: GGGAGUUCUACAGUCCGACGAUCUUUCUUUAUUCUUUUAUACUUCUGGGAUAAAUGAACUCUCACUGGCUUGCCAAAUACGGACGCUGGUGUGGUUGUGUAAUAAUCCACUGCGGCCUGAGCAUCCUCUGUGGUUGCCAUUUCCAACAGAGGAUUGAGCAUCA
B2: 59350742_59359075_1706_CDS_ENSG00000157450_ENST00000557998|human|control|control (ssRNA)
RNA: GGGAGUUCUACAGUCCGACGAUCGUUCUGUGACGACCCUCCACAUGGUGAGUGCUGGGGACAGCAGGAAGGUAACCUUGGCAUUGCAGGAGGGCCAGUUUCCGUUACAGCACUAGAUGUAGUUCUCCUUGAGUCAUCUCCUAUCAACAGAGGAUUGAGCAUCA
B3: chr13:100518589:100518590:+_ENSG00000125246_ENST00000339105|hu_mus|FALSE|FALSE (ssRNA)
RNA: GGGAGUUCUACAGUCCGACGAUCUUCCCUUGACUGUCUGAGAAGUCCGUCUUCAUCUCGGAAGUCAAUGUACACAAGAUCUAUGGCUUGUAGGCCAAAGGCUUUUGCCGUGACAACAACCUUCUGCCGGGCAUAGAGGAUGUCCAACAGAGGAUUGAGCAUCA
B4: chr17:65337090:65337091:-_ENSG00000197170_ENST00000584008|hu_mus|FALSE|FALSE (ssRNA)
RNA: GGGAGUUCUACAGUCCGACGAUCCCAGUCAUUUAAUAAAUUAUUUGGAUCCUUGGGUCUCUGGAAGUUGAUGACUCCAGCCAACCUGUCUACUUUAGCAAAGAUGGUCUUGUUAACGACUAGAUUCGAGAGGAAAGCCUCUGACAACAGAGGAUUGAGCAUCA
B5: chr9:91093546:91093547:+_ENSG00000106723_ENST00000375859|hu_mus|motif|central (ssRNA)
RNA: GGGAGUUCUACAGUCCGACGAUCUACAUCAUAAUUAUAAAAAUUACUUACAGAAUUAACAGUUGUACUGUGUAUACUUCGGAAUGCAGAGAACAGGGAACCGUCUACACGUUGUAUAAAAUAAAAUUAAAAUUAAAAAUGAAUCAACAGAGGAUUGAGCAUCA
B6: chr12:35831226:35831227:+_ENSMUSG00000020590_ENSMUST00000048519|mus_mus|motif|central (ssRNA)
RNA: GGGAGUUCUACAGUCCGACGAUCUCAGCAGAAGACAUAUAGCCUCUUUGUGUCUAUGUUCAUCUGUGCAACAAGUGCACGGAAUAGAAUAAUUUUAUUAACCAGAGAAUACUGUACUCUACUCAUCGGUUAAACACUCUACACCAACAGAGGAUUGAGCAUCA
B7: chr9:91093546:91093547:+_ENSG00000106723_ENST00000375859|hu_mus|FALSE|FALSE (ssRNA)
RNA: B5 RNA with G80U, G81A
B8: chr1:10024197:10024198:-_ENSMUSG00000025917_ENSMUST00000027050|mus_mus|FALSE|FALSE (ssRNA)
RNA: GGGAGUUCUACAGUCCGACGAUCCAGCAUCUGUGUACUAACAUCAAUCCCGGAGAGCCAGCAGCCAUAACCAGGGUGGCUAUGAUACCAACCGAUUGCAUUCUCAAGGCGGCCAACCUGUUUGGCAUUUUCUAUGUAUGCAGCCAACAGAGGAUUGAGCAUCA
B9: chr1:225700702:225700703:-_ENSG00000154380_ENST00000366843|hu_hu|motif|central (ssRNA)
RNA: GGGAGUUCUACAGUCCGACGAUCACCAAUAGCAUUCCCUCCACUUGGGAAAGAGGUAUCCUCCAUCCGUGACACUUUCCGGAGUUUUGCUCCGGCAAUUGCAGCUGCAAGUCCAGUUAAAGGGCGAUUGUCUUCUGACAUGGACAACAGAGGAUUGAGCAUCA
B10: chr14:78183846:78183847:+_ENSG00000119705_ENST00000557342|hu_hu|hu_hu_hu_mus_False|58_98 (ssRNA)
RNA: GGGAGUUCUACAGUCCGACGAUCUCUCAGAAAUCUUUCUUUCUUUUAUGUUUGAGCUCCGUGCAAAGCCUUUGCUCUUCUAGUGUGAACGUGGAUCUAUGGGAGGGAAAGCACUGUCAGAAAAGGUAAUUUUUUUUUUAAAGACAACAGAGGAUUGAGCAUCA
B11: chr6:21597833:21597834:+_ENSG00000124766_ENST00000244745|hu_mus|motif|central (ssRNA)
RNA: GGGAGUUCUACAGUCCGACGAUCAAAGUUAAAACUCUAGCCCUUCAGUGAAGGAGACGUAAAAUGGCGUGGGUAACAACACGGGAAAAAAAAAAAAAACGAAGAAAAAGAAAGAAAAUAAAAAAGAAGAUAAAGAAACGAGGUCAACAGAGGAUUGAGCAUCA
B12: chr2:48026839:48026840:+_ENSG00000116062_ENST00000540021|hu_hu|hu_hu_hu_mus_False|28_88 (ssRNA)
RNA: GGGAGUUCUACAGUCCGACGAUCAUAGUGAGCCACUAGCGUCCUAAAUCUCGAACAGUGGCGGUCAUCCGAAAACUGGCCGAUGAAAAACUUGCCCAGUGAAGUGUCAACAAAGCAAACACCAUACACACGAGUGUGACCAGACAACAGAGGAUUGAGCAUCA
B13: chr17:32491106:32491107:-_ENSMUSG00000024050_ENSMUST00000163107|mus_hu|FALSE|FALSE (ssRNA)
RNA: GGGAGUUCUACAGUCCGACGAUCAUCGAUAACCAAAAUGUGGCCACUGAAAAAAGUUAAAAGGUCAAUCAGCUCCUGGCUUCUAGCUGGCCCAGGAUUGCAAAAUAAAAAGAUCCACGUUCCUUAUUCUCUACACAAAACGCGCAACAGAGGAUUGAGCAUCA
B14: chr1:100342015:100342016:+_ENSG00000162688_ENST00000361915|hu_hu|motif|central (ssRNA)
RNA: GGGAGUUCUACAGUCCGACGAUCAGAUUCUUCCAUGGAGAAGUCUAUCUCUUCAAAUGGGAAAGUAAAAUACCUGGUAACGGAAGGAUGCUUUCUAGUGACAGGUCCUAGUUUUGGACCAUGGCCAGCCAGUCGUUCAUAAAACAACAGAGGAUUGAGCAUCA
B15: chr6:21597833:21597834:+_ENSG00000124766_ENST00000244745|hu_mus|FALSE|FALSE (ssRNA)
RNA: B11 RNA with G82U, G83A
B16: 75522086_75522670_732_CDS_ENSMUSG00000026213_ENSMUST00000113553|mouse|control|control (ssRNA)
RNA: GGGAGUUCUACAGUCCGACGAUCCAGGAGACGCAGGGAGCUGUCUAAGCUCCUGAGCGCAUUGUAGCUGAAGUCGGCAGAAAGCAAGGCUAGCCAGGGGAGGGCAGAGCAGAGAUCCCCACCACAGGCUGACAAGAGCUCCUCCAACAGAGGAUUGAGCAUCA
B17: chr1:244855233:244855234:+_ENSG00000121644_ENST00000302550|hu_mus|hu_hu_hu_mus_True|28_88 (ssRNA)
RNA: GGGAGUUCUACAGUCCGACGAUCCAUCAGAUGGUAGGCGUUGCCCUUGUAUUCUUUCCCCAGUUCUUCUACAAUUUUCUCUAUAUCAUCUUCUAGAAAGUCCGUACUCCCUAAAACAACAGCUUCUUUAAAUUUAAAUGUUUCCAACAGAGGAUUGAGCAUCA
B18: chr7:118222036:118222037:-_ENSMUSG00000005610_ENSMUST00000162415|mus_mus|FALSE|FALSE (ssRNA)
RNA: GGGAGUUCUACAGUCCGACGAUCAUCAAAGUUUGGUGCAUCUUCUGCCAAUCGCAGACAUAGCUGAGCAUACAGCGAGCUAUACUUUGGCUCUUCUAAGGCUUUGUCCACAAUCAGCAGUAUGACCCCUUUAAGGAUGAGUUUCAACAGAGGAUUGAGCAUCA
B19: chr15:25293464:25293465:-_ENSMUSG00000045763_ENSMUST00000058845|mus_hu|FALSE|FALSE (ssRNA)
RNA: GGGAGUUCUACAGUCCGACGAUCAAAAAUAUCUGGAGAGGAAGAAUGGAGGAUUGGCAUUGAGAUCCAUGUGGACAAGCUAAGUGGGCUCUGUCUGAAAGCUGGCAUUCAUCCACAACAUUAAAAAAAUAUCAAAAUAAGAAACAACAGAGGAUUGAGCAUCA
B20: chr15:25293464:25293465:-_ENSMUSG00000045763_ENSMUST00000058845|mus_hu|motif|central (ssRNA)
RNA: B19 RNA with U80G, A81G
B21: chr1:46159212:46159213:+_ENSG00000159596_ENST00000372025|hu_mus|hu_hu_hu_mus_True|38_58 (ssRNA)
RNA: GGGAGUUCUACAGUCCGACGAUCUCUGAUCCCUCCCAAGAAAGCUAGGAAACCGGCUCCAUAAGCCAUCUGAGUGAAAGCUAAUAUGGGGAUAUAAGUUUUUGUCAUUACCAUGAGAAGUGGGGGAGCAGUAAAGGGGAUUAACAACAGAGGAUUGAGCAUCA
B22: chr9:122046571:122046572:+_ENSMUSG00000038145_ENSMUST00000120173|mus_mus|FALSE|FALSE (ssRNA)
RNA: GGGAGUUCUACAGUCCGACGAUCCUGAAAUUUGUUGCUGAAGCCAAAGUCUGUCAACUUCACAAGACCUUGUUUUUCAAAAAAGACUACAUUCUCUGGUUUCAAGUCUCUGUGGACCACAUGGAGUUUAUGGCAAUAAGAUAUCAACAGAGGAUUGAGCAUCA
B23: chr18:38477064:38477065:+_ENSMUSG00000060450_ENSMUST00000072376|mus_hu|motif|central (ssRNA)
RNA: GGGAGUUCUACAGUCCGACGAUCUGCAGAUAUAAUUCAAGAACAUUCAGCUUGGGAAUAUAUUAAGCUUUCUCCGGUUCCAGCAGAGGAAAUAAAAACAUGUGUUCCUGGAAUUAAUAUUAAAAUCAUCCUUACAAACAGAAGCAACAGAGGAUUGAGCAUCA
B24: chr15:25293464:25293465:-_ENSMUSG00000045763_ENSMUST00000058845|mus_mus|motif|central (ssRNA)
RNA: GGGAGUUCUACAGUCCGACGAUCAAAAAUAUCUGGAGAGGAAAAAUGGAGGGUUGGCAUUGAGAUACAUGUGGACAAGCGGAGUGGGCUCCGUCUGAAAGUUGGCAUUCAUCCACGAACGUUUAAAAAAAUACCAAAAAAAUUCAACAGAGGAUUGAGCAUCA

Numbering of substitutions follows the chain as printed. Over roughly 24,000 sequences, “enrichment r” has its median near 0.99; the highest 2% begin near 3.7. This is one part of a sample in which the highest values are shown more often than they occur.

This assay concerns the target T1, UNK ZnF1-3. In words: nsRBNS (natural sequence RNA bind-n-seq); RBNS binding buffer (assumed for nsRBNS): 25 mM Tris pH 7.5, 150 mM KCl, 3 mM MgCl2, 0.01% Triton X-100, 500 ug/ml BSA, 20 U/ml SUPERase-In, 4 C; UNK is unkempt and MSI1 is Musashi-1; names of the RNAs are library labels; protein concentration not given here; high values mean tight binding.
B1 showed a binding signal of 0.487 enrichment R.
The same measure for B2: 0.898 enrichment R; for B3: 0.641 enrichment R.
As for B4, the binding signal stood at 1.07 enrichment R.
With B5 the figure was 4.68 enrichment R.
The same measure for B6: 0.463 enrichment R; for B7: 7.07 enrichment R.
In turn, B8 displayed a binding signal of 1.5 enrichment R.
With B9 the figure was 0.794 enrichment R.
In the case of B10, the binding signal is 1.14 enrichment R.
With B11 the figure was 5.74 enrichment R.
As for B12, the binding signal was 1.25 enrichment R.
The same measure for B13: 1.24 enrichment R.
Molecule B14 registered a binding signal of 0.918 enrichment R.
Consider B15, for which the binding signal amounted to 7.3 enrichment R.
The molecule B16 returned a binding signal of 1.21 enrichment R.
The same measure for B17: 1.19 enrichment R; for B18: 0.544 enrichment R; for B19: 15.3 enrichment R.
The same measure for B20: 8.1 enrichment R; for B21: 1.29 enrichment R; for B22: 0.833 enrichment R.
In turn, B23 showed a binding signal of 2.14 enrichment R.
The same measure for B24: 3.28 enrichment R.

The record behind these values is PMC12136788.
